Screening data (PubChem BioAssay)
Hits are enriched below; roughly 5.2% of the tested compounds scored in any of these assays.
SKN-1 block = suppressors of acrylamide-induced Pgst-4::GFP reporter in worms, primary screen, SKN-1 inhibitor project, whole organism, uHTS, GFP/RFP fluorescence ratio, strain VP596; C. elegans VP596 Pgst-4::GFP/RFP ratio, 24 h; inhibition, % at 21.8 µM; hit rate 0.49% among 360,000;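 active = interference check ratio from 0.5 to 1.5 plus GFP to RFP signal ratio inhibition reaching or exceeding a fixed threshold, cut at about 30% in these data, passing the limit was not always enough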
NadD inh = inhibitors of S. aureus NadD, primary screen, biochemical, colorimetric, uHTS | purified NadD enzyme, colorimetric absorbance read-out | Nicotinate-nucleotide adenylyltransferase NadD (Staphylococcus aureus N315) | hit rate 0.78% among 360,000 | inhibition, % at 20 µM; in the data active = inhibition above about 26%
SMARCA2 activ = SMARCA2 (BRM) function activators, primary screen, cell-based, luminescence, high throughput. MG213 cells, MMTV-luciferase reporter, dexamethasone, overnight. activation, % at 9.1 µM. hit rate 1% among 370,000. AID 652017, 2013; in the data active = activation above about 7.8%
GRIN3A LBD mod = binders of NR3A ligand-binding domain, primary screen, biophysical, differential scanning fluorimetry, uHTS; Glutamate receptor ionotropic, NMDA 3A (GRIN3A) ligand-binding domain; NR3A LBD differential scanning fluorimetry, Tm shift; 0% = protein alone, 100% = glycine-bound protein; Tm shift relative to glycine control, % at 25 µM; hit rate 2.5% among 340,000;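 active = melting temperature shift of at least 10% of the positive control shift, at one fixed dose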
esBAF inh = Bmi1 luciferase reporter increase in mESCs, primary screen, esBAF inhibitor project, mouse ES cells, Bmi1 luciferase knock-in, single point; hit rate 2% among 350,000; reporter increase, % at 12.5 µM; 24 h; 100% = twice the neutral-well signal; in the data active = activation above about 40%;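 note: a rise in the Bmi1 reporter signal indicates esBAF inhibition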
Vif inh = HIV Vif self-association inhibitors, primary screen, imaging, HEK293T, single point. AID 602346, 2012. HEK293T cells, Vif self-association by quenched fluorescence, 24 h. inhibition, % at 7.49 µM. hit rate 0.35% among 340,000; in the data active = inhibition above about 50%, passing the limit was not always enough
Each line names hits and unclear results; the compound was inactive in the other large screens.

O=C1C(Cc2ccccc2)Nc2ncnc(N3CCCCC3)c2N1Cc1ccc(Cl)cc1 (centres undefined)	NadD inh 35.7 (no result: SMARCA2 activ)
Cc1ccc(S(=O)(=O)NCCc2cc3ccc(C)cc3[nH]c2=O)cc1	none
CCc1ccc(-n2c(SCC(=O)Nc3ccc(C(=O)O)cc3)nnc2-c2ccncc2)cc1	none (no result: SKN-1 block, NadD inh, esBAF inh, Vif inh)
C[C@H](CO)N1C[C@H](C)[C@@H](CN(C)S(=O)(=O)c2cccs2)Oc2ccc(NC(=O)Nc3ccc(C(F)(F)F)cc3)cc2C1=O	GRIN3A LBD mod 23.1 (no result: Vif inh)
O=C(COC(=O)Cn1cnc2ccccc21)Nc1cc2c(cc1Cl)C(=O)c1ccccc1C2=O	NadD inh 39.5, esBAF inh 52.1
COc1ccc(Cl)cc1C(=O)Nn1cnc2ccccc2c1=O	none
CCN(CC)C(=O)COc1ccc2c(-c3ccccc3)cc(=O)oc2c1	none
CCOc1ccc(N(CC(=O)Nc2ccccc2)S(C)(=O)=O)cc1	none (no result: esBAF inh)
COc1ccc(OCc2cc(C(=O)N3C[C@H]4CC[C@H]3C4)no2)c(Cl)c1	esBAF inh 61
O=C(Cc1ccccc1)Nc1nc2ccccc2s1	esBAF inh 50
O=C(c1cc(COc2cccc(C(F)(F)F)c2)on1)N1CCc2ccccc2C1	none
O=S(=O)(c1ccccc1F)N1CC[C@@H]2[C@H](CO)Nc3ccc(-c4cccc(F)c4)cc3[C@@H]21	none (no result: SKN-1 block, NadD inh, SMARCA2 activ, GRIN3A LBD mod, Vif inh)
O=C(Nc1cccc(Cl)c1)c1nc[nH]c1C(=O)NCCCNC(=O)c1[nH]cnc1C(=O)Nc1cccc(Cl)c1	GRIN3A LBD mod 23
Oc1ccccc1OCc1nc2ccccc2s1	esBAF inh 41
CCCNC(=O)N(C)C[C@@H]1Oc2ncc(C#Cc3ccncc3)cc2C(=O)N([C@@H](C)CO)C[C@H]1C	none (no result: SKN-1 block, NadD inh, SMARCA2 activ, GRIN3A LBD mod, Vif inh)
COc1c(Br)cc([N+](=O)[O-])c(OC)c1C(=O)NC(=O)Nc1cc(Cl)cc(Cl)c1	GRIN3A LBD mod 13 (no result: esBAF inh)
Cc1ccc(N=c2c([N+](=O)[O-])nn(-c3ccc(Cl)cc3)n2O)cc1C	none (no result: esBAF inh)
O=C(NCCC(=O)N1CCNC1=O)OCc1ccccc1	GRIN3A LBD mod 14
COc1ccccc1-c1cc2ccccc2[nH]1	esBAF inh 74
O=C([C@H]1[C@H](CO)[C@H]2Cn3c(ccc(/C=C/c4ccccc4)c3=O)[C@H]2N1CC1CC1)N1CCOCC1	none (no result: SKN-1 block, NadD inh, SMARCA2 activ, GRIN3A LBD mod, Vif inh)
CC(C)C(=O)Nc1nnc(NC(=S)Nc2ccccc2)s1	esBAF inh 76
Clc1ccc(N2CCN(c3ccnc(Cl)n3)CC2)cc1	SKN-1 block 56.7, GRIN3A LBD mod 13.9 (no result: esBAF inh)
CC1(C)NC(=O)N(CCOCCOc2ccccc2)C1=O	none (no result: esBAF inh)
Cc1sc2ncnc(SCC(=O)c3cccs3)c2c1C	esBAF inh 60
COc1cc(C#Cc2c(-c3cncn3C)n(C)c3ccc(-c4cc(OC)c(OC)c(OC)c4)cc23)cc(OC)c1	none
CN1CCN(C(=O)C[C@H]2CC[C@@H]3[C@@H](COc4ccc(NC(=O)c5cscn5)cc4C(=O)N3C)O2)CC1	none (no result: SKN-1 block, NadD inh, SMARCA2 activ, GRIN3A LBD mod, Vif inh)
CCC(=O)N(C)C[C@@H]1Oc2ncc(C3=CCCC3)cc2C(=O)N([C@@H](C)CO)C[C@@H]1C	none (no result: SKN-1 block, NadD inh, SMARCA2 activ, GRIN3A LBD mod, Vif inh)
COc1ccc(NC(=O)c2ccco2)cc1NC(=O)c1ccco1	none
C[C@H](CO)N1C[C@H](C)[C@@H](CN(C)C(=O)c2ccccc2)Oc2ncc(C3=CCCCC3)cc2C1=O	none (no result: SKN-1 block, NadD inh, SMARCA2 activ, GRIN3A LBD mod, Vif inh)
O=C(COc1ccccc1F)Nc1ccc2c(c1)CCC2	none
O=C(c1cc(COc2cccc(C(F)(F)F)c2)on1)N1CCCC1	esBAF inh 70 (no result: GRIN3A LBD mod)
O=[N+]([O-])c1cccc(/C=C/c2nc(C=Nc3ccccc3)c(O)o2)c1	GRIN3A LBD mod 11
C[C@H](CO)N1C[C@H](C)[C@@H](CN(C)Cc2ccc(C(=O)O)cc2)Oc2ccc(NC(=O)C3CC3)cc2C1=O	none (no result: SKN-1 block, NadD inh, SMARCA2 activ, GRIN3A LBD mod, Vif inh)
O=C(COC(=O)CCN1C(=O)/C(=C\C=C\c2ccccc2)SC1=S)Nc1ccc(Br)cc1	GRIN3A LBD mod 10.1 (no result: esBAF inh)
C[C@@H]1CN([C@@H](C)CO)S(=O)(=O)c2ccc(C3=CCCCC3)cc2O[C@H]1CN(C)C(=O)c1ccncc1	none (no result: SKN-1 block, NadD inh, SMARCA2 activ, GRIN3A LBD mod, Vif inh)
Cc1[nH]n(-c2ccc([N+](=O)[O-])cc2)c(=O)c1C=NCCc1c[nH]c2ccccc12	GRIN3A LBD mod 27 (no result: esBAF inh)
Cc1cc(OCc2cc(C(=O)N(C)C3CCOCC3)no2)cc(C)c1Cl	esBAF inh 61
C[C@H](CO)N1C[C@H](C)[C@H](CN(C)C(=O)Nc2ccc(F)cc2)Oc2ncc(C3=CCCCC3)cc2C1=O	none (no result: SKN-1 block, NadD inh, SMARCA2 activ, GRIN3A LBD mod, Vif inh)
COc1ccc2[nH]c(CN3CCN(C(C)C)C(CCO)C3)c(C)c2c1 (centres undefined)	Vif inh 64
Cc1ccc(S(=O)(=O)N(C)C[C@@H]2OCCCC[C@H](C)Oc3ccc(NC(=O)NC(C)C)cc3C(=O)N([C@H](C)CO)C[C@H]2C)cc1	none (no result: SKN-1 block, NadD inh, SMARCA2 activ, GRIN3A LBD mod, Vif inh)
C[C@H](CO)N1C[C@H](C)[C@H](CN(C)Cc2ccc(F)cc2)Oc2cc(C#CCN(C)C)ccc2S1(=O)=O	none (no result: SKN-1 block, NadD inh, SMARCA2 activ, GRIN3A LBD mod, Vif inh)
O=S(=O)(Cc1ccc(Cl)cc1)Oc1ccc(Cl)cc1	SKN-1 block 45.8
Cc1ccccc1NC(=O)CSC1=C(C#N)C(c2ccsc2)CC(=O)N1 (centres undefined)	SKN-1 block 38
C[C@@H]1CCCCO[C@H](CN(C)Cc2ccncc2)[C@H](C)CN([C@@H](C)CO)C(=O)c2cc(NS(=O)(=O)c3ccc(F)cc3)ccc2O1	none (no result: SKN-1 block, NadD inh, SMARCA2 activ, GRIN3A LBD mod, Vif inh)
OC(c1cccc(Cl)c1)c1nc(-c2cnc3ccccc3c2)cs1 (centres undefined)	none (no result: GRIN3A LBD mod)
N#Cc1cc2cc3c(cc2nc1N1CCCCC1)OCCO3	esBAF inh 69.6 (no result: Vif inh)
O=C(N/N=C/C(Cl)=C/c1ccccc1)c1cnccn1	none
C[C@H]1CN([C@@H](C)CO)S(=O)(=O)c2ccc(-c3cccnc3)cc2O[C@H]1CN(C)C	none (no result: SKN-1 block, NadD inh, SMARCA2 activ, GRIN3A LBD mod, Vif inh)
CCN(CC)C(=O)Cn1cc(C(=O)C(=O)Nc2ccc3c(c2)OCCO3)c2ccccc21	esBAF inh 60
CC1(C)CC(=O)C2=C(C1)NC(SCC(=O)Nc1ccccc1)=C(C#N)C21CCCCC1	GRIN3A LBD mod 12
CC(=O)c1ccc(NC(=O)c2ccc(COc3ccccc3[N+](=O)[O-])o2)cc1	GRIN3A LBD mod 13
O=C(/C=C/Nc1cccc(C(F)(F)F)c1)c1ccc(Oc2ncccn2)cc1	esBAF inh 49.4
CO[C@@H]1CN(C)C(=O)c2cc(NC(=O)C3CC3)ccc2OC[C@H](C)N(CCC(F)(F)F)C[C@H]1C	none (no result: SKN-1 block, NadD inh, SMARCA2 activ, GRIN3A LBD mod, Vif inh)
C[C@@H]1CCCCO[C@@H](CN(C)C)[C@H](C)CN([C@H](C)CO)C(=O)c2cc(NC(=O)C3CCCCC3)ccc2O1	none (no result: SKN-1 block, NadD inh, SMARCA2 activ, GRIN3A LBD mod, Vif inh)
